Here are results for eight compounds from PubChem BioAssay (NCI).

Among the test systems are NCI-H23 lung; NCI-H226 lung; NCI-H322M lung; HOP-62 NSCLC; NCI-H460 lung; HOP-92 NSCLC; NCI-H522 lung; A549/ATCC NSCLC; 786-0 renal; COLO 205 colon; DU-145 prostate; K-562 leukemia; MALME-3M melanoma; MDA-MB-231 breast; RXF 393 renal; SF-268 CNS; SF-295 CNS; SF-539 CNS; UACC-257 melanoma; M14 melanoma.
Holding throughout (assay): NCI-60 one-dose screen, 48 h (100 = growth as untreated, 0 = no growth, -100 = all killed)
Common to all, as to conditions: 10 µM unless noted

This is part of a sample that, as a whole, favours compounds with a hit. Of some 83,000 tested, about 20% had one in any assay.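 Cells were grown in 96-well plates and exposed to the test compound at a single concentration for 48 hours; results are reported as percent growth, with values below 10 considered active.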 Unmarked numbers belong to inactive results. Activity calls are given as the source filed them.

In the case of `COc1ccc(-c2nc3sccn3c2/C=C/C(=O)c2cc(F)cc(F)c2)cc1`, the growth in the assay with NCI-H23 lung is 76.3%; in the assay on NCI-H226 lung, 80.5%; in the assay on NCI-H322M lung, 123%; in the assay with HOP-62 NSCLC, 85.8%; in the assay with NCI-H460 lung it was 88.4%; in the assay on HOP-92 NSCLC it was 18.6%. The growth was 48.6% with NCI-H522 lung; 89.3% in the assay with A549/ATCC NSCLC; 89.1% in the assay on 786-0 renal; 68.3% in the assay on COLO 205 colon; 86.2% in the assay on DU-145 prostate; 19.1% with K-562 leukemia. Also, the growth was 102% with MALME-3M melanoma; 62.6% with MDA-MB-231 breast; 54.4% with RXF 393 renal; 81.8% with SF-268 CNS; 116% in the assay on SF-295 CNS; 92.8% in the assay on SF-539 CNS. The results for the growth in the assay on UACC-257 melanoma and in the assay with M14 melanoma were 101% and 89.2%, respectively.
On to `O=c1ccn(C2CC(O)C(O)C(CO)O2)c(=O)[nH]1` (stereo not given), for which the growth is 110% in the assay with NCI-H23 lung; 142% in the assay with NCI-H226 lung; 131% in the assay with NCI-H322M lung; 107% in the assay with HOP-62 NSCLC; 124% in the assay with NCI-H460 lung; 121% with HOP-92 NSCLC. In addition, the growth in the assay with NCI-H522 lung is 148%; in the assay with A549/ATCC NSCLC, 118%; in the assay with 786-0 renal, 109%; with COLO 205 colon, 113%; in the assay on DU-145 prostate it was 121%; in the assay on K-562 leukemia it was 109%. Further, the growth in the assay on MALME-3M melanoma is 112%; with MDA-MB-231 breast it was 116%; in the assay on RXF 393 renal, 245%; with SF-268 CNS, 122%; in the assay with SF-295 CNS, 112%; with SF-539 CNS, 107%. In addition, the growth in the assay with UACC-257 melanoma is 112%; with M14 melanoma, 105%.
In the case of `COc1ccc2c(c1)OC1=C(C(=O)OC1)C2c1cc(OC)c2c(c1)OCO2` (stereo not given), the growth is 46.2% with NCI-H23 lung; 21.3% in the assay with NCI-H226 lung; 49% in the assay with NCI-H322M lung; 29.6% in the assay with HOP-62 NSCLC; 4.22% (active) in the assay with NCI-H460 lung; 55% with HOP-92 NSCLC. Besides, the growth is 4.87% (active) in the assay with NCI-H522 lung; 14.4% in the assay with A549/ATCC NSCLC; 20.5% in the assay on 786-0 renal; -38.1% (active) in the assay with COLO 205 colon; -17.9% (active) in the assay with DU-145 prostate; 7.46% (active) in the assay with K-562 leukemia. Besides, the growth is 51.2% in the assay on MALME-3M melanoma; 9.12% (active) in the assay on MDA-MB-231 breast; 16.5% with RXF 393 renal; 19.7% in the assay with SF-268 CNS; 9.01% (active) with SF-295 CNS; 1.82% (active) in the assay on SF-539 CNS. Further, the results for the growth in the assay on UACC-257 melanoma and in the assay with M14 melanoma were 67.8% and 7.05% (active), respectively.
`CCN(CC)CCC(CNc1ccnc2cc(Cl)ccc12)c1ccc(Cl)cc1` (stereo not given): the growth in the assay on NCI-H23 lung was 48.6%; in the assay on NCI-H226 lung it was 14.4%; in the assay on NCI-H322M lung, 34.6%; with HOP-62 NSCLC, 6.58% (active); in the assay on NCI-H460 lung, -12.4% (active); with HOP-92 NSCLC it was -39.9% (active). Also, the growth is -59.1% (active) in the assay on NCI-H522 lung; 12.3% in the assay with A549/ATCC NSCLC; -59.1% (active) in the assay on 786-0 renal; -97.7% (active) in the assay with COLO 205 colon; 67.7% in the assay with DU-145 prostate; -53.9% (active) in the assay with K-562 leukemia. Besides, the growth in the assay on MALME-3M melanoma was -83.1% (active); in the assay with MDA-MB-231 breast it was -32.1% (active); with RXF 393 renal, -90.4% (active); with SF-268 CNS it was -8.09% (active); with SF-295 CNS, -75.4% (active); in the assay with SF-539 CNS it was -78.2% (active). The results for the growth in the assay with UACC-257 melanoma and in the assay with M14 melanoma were -79.4% (active) and -80.2% (active), respectively.
Take `COc1ccc(C2=C(c3cc(OC)c(OC)c(OC)c3)C(=O)CC2)cc1`: the growth is 14.2% with NCI-H23 lung; 46.5% in the assay with NCI-H226 lung; 47.8% with NCI-H322M lung; 38.1% in the assay with HOP-62 NSCLC; 0.331% (active) with NCI-H460 lung; 40% in the assay with HOP-92 NSCLC. For the same compound, the growth in the assay on NCI-H522 lung is -35.5% (active); in the assay on A549/ATCC NSCLC it was 24.7%; in the assay with 786-0 renal, 28.9%; in the assay with COLO 205 colon, -27.9% (active); in the assay on DU-145 prostate, -19.3% (active); with K-562 leukemia it was 20.5%. Moreover, the growth in the assay on MALME-3M melanoma is 35.3%; in the assay on MDA-MB-231 breast, 17.2%; with RXF 393 renal it was 1.23% (active); in the assay with SF-268 CNS it was 33%; in the assay with SF-295 CNS, 9.47% (active); with SF-539 CNS, 0.222% (active). Also, the growth with UACC-257 melanoma was 65.4%; in the assay with M14 melanoma, 2.99% (active).
For `CC(C)(C)n1cc(-c2ccnc(NCCCNS(=O)(=O)c3ccc(Br)cc3)c2)c(-c2cccc(O)c2)n1`, the growth in the assay with NCI-H23 lung is 47.1%; with NCI-H226 lung, 40.4%; in the assay with NCI-H322M lung it was 30.9%; in the assay with HOP-62 NSCLC, 46.8%; in the assay with NCI-H460 lung, -21.2% (active); with HOP-92 NSCLC, 48.4%. The growth is 13.5% in the assay with NCI-H522 lung; 24.1% with A549/ATCC NSCLC; -2.1% (active) in the assay on 786-0 renal; -62.6% (active) with COLO 205 colon; 43% with DU-145 prostate; -10.9% (active) in the assay with K-562 leukemia. Besides, the growth in the assay with MALME-3M melanoma was -2.04% (active); in the assay on MDA-MB-231 breast, 8.91% (active); in the assay on RXF 393 renal it was 20.8%; in the assay with SF-268 CNS, 31.1%; in the assay with SF-295 CNS, 12%; in the assay with SF-539 CNS it was 15.7%. The growth in the assay on UACC-257 melanoma was 9.16% (active); in the assay with M14 melanoma, 5.23% (active).
Consider `OB(O)c1cccc(-c2nc3ccc4[nH]ncc4c3c3c2CCCC3)c1F`, for which the growth with NCI-H23 lung is 59%; with NCI-H226 lung, 37.9%; in the assay on NCI-H322M lung, 48.1%; with HOP-62 NSCLC, 29.3%; with NCI-H460 lung, 22.2%; with HOP-92 NSCLC, 27.1%. Moreover, the growth was 26.9% in the assay with NCI-H522 lung; 47.9% in the assay on A549/ATCC NSCLC; 34.8% in the assay with 786-0 renal; 38.7% in the assay on COLO 205 colon; 49.5% in the assay with DU-145 prostate; 66.2% in the assay with K-562 leukemia. The growth is 120% in the assay with MALME-3M melanoma; 40.9% in the assay with MDA-MB-231 breast; -20.1% (active) in the assay on RXF 393 renal; 53% with SF-268 CNS; 69.3% in the assay with SF-295 CNS; 8.65% (active) in the assay on SF-539 CNS. Besides, the growth in the assay on UACC-257 melanoma was 115%; in the assay with M14 melanoma, 79.7%.
As for `CNC(=S)NNC(=O)C1CC1`, the growth was 97.9% with NCI-H23 lung; 109% with NCI-H226 lung; 121% in the assay on NCI-H322M lung; 106% with HOP-62 NSCLC; 115% in the assay with NCI-H460 lung; 96% with HOP-92 NSCLC. For the same compound, the growth in the assay on NCI-H522 lung is 108%; in the assay with A549/ATCC NSCLC it was 99.2%; in the assay with 786-0 renal it was 97.2%; in the assay on COLO 205 colon, 113%; with DU-145 prostate it was 118%; in the assay on K-562 leukemia, 92.9%. Also, the growth with MALME-3M melanoma is 111%; in the assay with MDA-MB-231 breast, 114%; in the assay with RXF 393 renal, 117%; in the assay on SF-268 CNS, 109%; with SF-295 CNS, 115%; in the assay with SF-539 CNS, 104%. Besides, the values for the growth in the assay on UACC-257 melanoma and in the assay on M14 melanoma were 102% and 99.9%, respectively.
